The subject of experiment [1] is PRMT1 (protein arginine N-methyltransferase 1). The experiment can be described thus: PRMT1 binders on small-molecule microarrays, primary screen, biochemical, small-molecule microarray, 635 nm fluorescence (AID 1088).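 Note: binding of Prmt1 protein to compounds spotted on small-molecule microarray slides.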 Particulars: small-molecule microarray binding, higher = more signal.
A short description of experiment [2]: yeast growth modulation, basal conditions, primary screen, YJM789 clinical isolate, OD600, 24 h (AID 1089).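 Note: growth of clinical yeast isolate S. cerevisiae YJM 789 seeded 1000 cells per well; test concentration not given here.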 The following applies: S. cerevisiae YJM789 growth, higher = more signal, called active from +8 up or from −8 down.
Experiment [3] can be described thus: fission yeast growth modulation, primary screen, strain 972, OD600, 24 h, no modulator (AID 1090).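 Note: basal condition with compound alone and no growth modifier present; test concentration not given here.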 Particulars: S. pombe 972 growth, higher = more signal, called active from +8 up or from −8 down.
Experiment [4] can be described thus: S. cerevisiae growth modulation with rapamycin, primary screen, strain BY4716, OD600, 96 h (AID 1091). Note: test concentration not given here. The following applies: higher = more signal, called active from +8 up or from −8 down.
Experiment [5] has as its target Torsin-1A-interacting protein 2 (Homo sapiens) (UniProt Q8NFQ8). The experiment is described as follows: LULL1 binders on small-molecule microarray, primary screen, cell lysate, human LULL1 lysate, 635/667 nm fluorescence (AID 1092).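 Note: probe is lysate of COS7 cells overexpressing human LULL1; score merges per-feature 667 nm fluorescence with signal-to-noise.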 Particulars: hLULL1 lysate binding, 635 nm fluorescence, higher = more signal.
Experiment [6] in a line: E. coli growth modulation, two-sided OD650, primary screen, E. coli filamentation project, strain DRC41, 24 h (AID 1093).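 Note: MC1000 strain lacking acrAB efflux and sulA so SOS filamentation is blocked; test concentration not given here.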 The following applies: OD650, 24 h, higher = more signal, called active from +8 up or from −8 down.
Experiment [7] in a line: small-molecule microarray binders of probe aLefty2, primary screen, biochemical, biotinylated probe, 635/667 nm fluorescence (AID 1094).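 Note: score merges spot fluorescence near 667 nm with spot signal-to-noise ratio.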 The following applies: higher = more signal.
The subject of experiment [8] is Noggin (protein binding on small-molecule microarray). The experiment is described as follows: Noggin binders on small-molecule microarray, primary screen, biochemical, 635/667 nm fluorescence (AID 1095).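 Note: score merges 667 nm feature fluorescence with signal to noise over triplicate slides.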 Particulars: 635 nm fluorescence, higher = more signal.
The target of experiment [9] is Neurogenic locus notch homolog protein 3 (Homo sapiens) (UniProt Q9UM47). The experiment is described as follows: NOTCH3 binders on small-molecule microarray, primary screen, biochemical, 635/667 nm fluorescence (AID 1096). Particulars: NOTCH3 binding, 635 nm fluorescence, higher = more signal.
Experiment [10] can be described thus: small-molecule microarray binders of probe aEGFR, primary screen, biochemical, biotinylated probe, 635/667 nm fluorescence (AID 1097).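 Note: probe is a biotinylated anti-EGFR antibody binding compounds printed on slides; score combines fluorescence near 667 nm and signal to noise of each spot.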 Particulars: higher = more signal.
The subject of experiment [11] is Plasmodium falciparum Sir2 (PF13_0152, Sir2A). The experiment can be described thus: pfSir2 binders on small-molecule microarrays, primary screen, biochemical, small-molecule microarray, 635 nm fluorescence (AID 1098).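 Note: score merges spot fluorescence intensity with its signal-to-noise ratio.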 The following applies: small-molecule microarray binding, fluorescence 635 nm; higher = more signal.
A short description of experiment [12]: small-molecule microarray binders of probe aDKK1, primary screen, biochemical, biotinylated probe, 635/667 nm fluorescence (AID 1099).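 Note: score merges 667nm spot fluorescence with signal to noise across triplicate slides; reference of the scale not given here.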 The following applies: higher = more signal.
A short description of experiment [13]: small-molecule microarray binders of probe aCHRDL2, primary screen, biochemical, biotinylated probe, 635/667 nm fluorescence (AID 1100). The following applies: higher = more signal.
Experiment [14] can be described thus: splicing luciferase reporter signal modulators, primary screen, spliceosome inhibition project, cell-based, HEK293, splice +/- reporter (AID 1101).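 Note: HEK293 cells carrying a splicing-competent luciferase reporter gene; test concentration not given here.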 Particulars: luminescence, 24 h, higher = more signal, called active from +8 up or from −8 down. For orientation: Reporter assays use an easily measured gene product as a stand-in for the process of interest.
Experiment [15] deals with Fibroblast growth factor 10 (Homo sapiens) (UniProt O15520). The experiment can be described thus: FGF10 binders on small-molecule microarrays, primary screen, biochemical, small-molecule microarray, 635 nm fluorescence (AID 1102). Particulars: FGF10 binding, fluorescence 635 nm, higher = more signal.
For experiment [16], the system named is glycogen synthase kinase-3 (GSK3A per assay name; protocol says GSK3B). The experiment is described as follows: GSK3 binders on small-molecule microarrays, primary screen, biochemical, small-molecule microarray, 635 nm fluorescence, GSK3A (AID 1103). Note: the record names both GSK3A and GSK3B. The following applies: small-molecule microarray binding, fluorescence 635 nm; higher = more signal.
In experiment [17] the target is Epidermal growth factor receptor (Homo sapiens) (UniProt P00533). The experiment can be described thus: EGFR binders on small-molecule microarrays, primary screen, biochemical, small-molecule microarray, 635 nm fluorescence (AID 1104).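 Note: score merges 667 nm emission intensity with spot signal to noise over triplicate slides.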 The following applies: EGFR binding, higher = more signal.
Experiment [18] addresses Follistatin-related protein 3 (Homo sapiens) (UniProt O95633). The experiment can be described thus: FSTL3 binders on small-molecule microarrays, primary screen, biochemical, small-molecule microarray, 635 nm fluorescence (AID 1105).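 Note: score merges emission near 667 nm and signal to noise per printed spot across three slides.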 Particulars: FSTL3 binding, higher = more signal.
Experiment [19] concerns the target Dickkopf-related protein 1 (Homo sapiens) (UniProt O94907). The experiment can be described thus: DKK1 binders on small-molecule microarrays, primary screen, biochemical, small-molecule microarray, 635 nm fluorescence scan (AID 1106).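 Note: score merges emission near 667 nm with signal to noise over three replicate slides.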 Particulars: DKK1 binding, higher = more signal.
The test system of experiment [20] is Inhibin beta A chain (activin A). The experiment can be described thus: INHBA (activin A) binders on microarrays, primary screen, biochemical, small-molecule microarray, 635 nm fluorescence scan (AID 1107).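 Note: mouse activin A protein probed at 4.33 µg/mL on printed slides; score merges bound-protein fluorescence near 667 nm with spot signal-to-noise.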 Particulars: small-molecule microarray binding, higher = more signal.

SMILES strings stand for the structures. The source made the active and inactive calls.

Torsin-1A-interacting protein 2 (Homo sapiens), sequence (Q8NFQ8 whole entry, looked up): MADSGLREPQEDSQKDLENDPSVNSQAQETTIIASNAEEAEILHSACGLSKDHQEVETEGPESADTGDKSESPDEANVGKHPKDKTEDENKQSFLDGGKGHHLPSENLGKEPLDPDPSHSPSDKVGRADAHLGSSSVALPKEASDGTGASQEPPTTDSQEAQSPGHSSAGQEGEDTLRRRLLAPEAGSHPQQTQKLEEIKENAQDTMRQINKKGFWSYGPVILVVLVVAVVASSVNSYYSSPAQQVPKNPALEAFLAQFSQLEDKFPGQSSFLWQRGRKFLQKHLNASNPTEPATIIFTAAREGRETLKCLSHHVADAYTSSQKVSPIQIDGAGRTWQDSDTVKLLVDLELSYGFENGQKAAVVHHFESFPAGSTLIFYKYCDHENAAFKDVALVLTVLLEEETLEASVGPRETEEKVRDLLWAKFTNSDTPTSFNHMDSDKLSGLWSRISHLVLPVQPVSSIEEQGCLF
Dickkopf-related protein 1 (Homo sapiens), sequence (O94907 whole entry, looked up): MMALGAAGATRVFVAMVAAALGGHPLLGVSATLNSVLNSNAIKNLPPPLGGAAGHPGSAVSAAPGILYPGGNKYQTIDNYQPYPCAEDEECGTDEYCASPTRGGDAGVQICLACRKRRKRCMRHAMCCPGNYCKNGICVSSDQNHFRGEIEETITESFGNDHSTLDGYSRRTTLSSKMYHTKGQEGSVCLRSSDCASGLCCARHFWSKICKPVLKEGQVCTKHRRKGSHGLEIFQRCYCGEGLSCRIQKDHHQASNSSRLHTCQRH
Epidermal growth factor receptor (Homo sapiens), sequence (P00533 whole entry, looked up): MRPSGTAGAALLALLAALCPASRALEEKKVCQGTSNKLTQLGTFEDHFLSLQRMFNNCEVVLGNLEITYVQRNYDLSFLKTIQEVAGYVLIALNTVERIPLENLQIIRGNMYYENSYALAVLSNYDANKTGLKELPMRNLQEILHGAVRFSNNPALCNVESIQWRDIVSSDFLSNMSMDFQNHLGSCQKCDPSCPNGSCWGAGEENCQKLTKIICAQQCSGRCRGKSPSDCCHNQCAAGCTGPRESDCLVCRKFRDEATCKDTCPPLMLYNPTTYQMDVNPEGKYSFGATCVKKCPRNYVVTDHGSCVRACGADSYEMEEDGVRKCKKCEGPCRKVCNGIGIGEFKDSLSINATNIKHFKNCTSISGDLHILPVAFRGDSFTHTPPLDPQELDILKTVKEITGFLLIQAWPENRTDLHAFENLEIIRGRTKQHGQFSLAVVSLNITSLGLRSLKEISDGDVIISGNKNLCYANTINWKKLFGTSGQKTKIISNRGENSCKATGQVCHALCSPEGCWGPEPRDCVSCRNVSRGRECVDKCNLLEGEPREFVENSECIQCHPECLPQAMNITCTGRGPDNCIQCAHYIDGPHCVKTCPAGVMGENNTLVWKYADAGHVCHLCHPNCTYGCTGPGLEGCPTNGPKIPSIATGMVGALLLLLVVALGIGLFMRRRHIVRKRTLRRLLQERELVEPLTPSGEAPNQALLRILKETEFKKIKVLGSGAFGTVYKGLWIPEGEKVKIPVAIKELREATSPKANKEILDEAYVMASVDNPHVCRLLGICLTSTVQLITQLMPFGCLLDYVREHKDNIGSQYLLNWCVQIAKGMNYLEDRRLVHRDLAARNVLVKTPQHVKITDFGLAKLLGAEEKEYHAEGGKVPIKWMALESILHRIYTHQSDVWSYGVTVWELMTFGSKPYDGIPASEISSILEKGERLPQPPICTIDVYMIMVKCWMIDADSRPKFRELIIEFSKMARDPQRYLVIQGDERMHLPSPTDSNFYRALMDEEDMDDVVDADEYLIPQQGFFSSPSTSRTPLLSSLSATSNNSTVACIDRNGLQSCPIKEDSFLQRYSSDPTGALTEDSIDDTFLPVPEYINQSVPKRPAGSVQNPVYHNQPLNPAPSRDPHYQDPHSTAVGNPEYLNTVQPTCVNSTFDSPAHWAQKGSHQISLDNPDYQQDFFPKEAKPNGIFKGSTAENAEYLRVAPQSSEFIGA
Follistatin-related protein 3 (Homo sapiens), sequence (O95633 whole entry, looked up): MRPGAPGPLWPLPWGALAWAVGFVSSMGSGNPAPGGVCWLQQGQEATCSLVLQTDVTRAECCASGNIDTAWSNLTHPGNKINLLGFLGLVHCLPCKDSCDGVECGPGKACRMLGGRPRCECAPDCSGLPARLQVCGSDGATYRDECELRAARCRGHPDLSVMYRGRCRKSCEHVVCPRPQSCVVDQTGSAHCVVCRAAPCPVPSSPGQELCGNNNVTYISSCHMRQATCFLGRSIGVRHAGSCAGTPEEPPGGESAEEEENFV
Fibroblast growth factor 10 (Homo sapiens), sequence (O15520 whole entry, looked up): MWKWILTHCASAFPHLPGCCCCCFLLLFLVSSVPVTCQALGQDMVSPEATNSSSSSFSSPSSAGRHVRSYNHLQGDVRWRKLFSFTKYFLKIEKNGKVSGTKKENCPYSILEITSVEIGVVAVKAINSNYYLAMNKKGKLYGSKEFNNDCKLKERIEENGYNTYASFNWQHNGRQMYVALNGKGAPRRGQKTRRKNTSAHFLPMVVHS
Neurogenic locus notch homolog protein 3 (Homo sapiens), sequence (Q9UM47 whole entry, looked up): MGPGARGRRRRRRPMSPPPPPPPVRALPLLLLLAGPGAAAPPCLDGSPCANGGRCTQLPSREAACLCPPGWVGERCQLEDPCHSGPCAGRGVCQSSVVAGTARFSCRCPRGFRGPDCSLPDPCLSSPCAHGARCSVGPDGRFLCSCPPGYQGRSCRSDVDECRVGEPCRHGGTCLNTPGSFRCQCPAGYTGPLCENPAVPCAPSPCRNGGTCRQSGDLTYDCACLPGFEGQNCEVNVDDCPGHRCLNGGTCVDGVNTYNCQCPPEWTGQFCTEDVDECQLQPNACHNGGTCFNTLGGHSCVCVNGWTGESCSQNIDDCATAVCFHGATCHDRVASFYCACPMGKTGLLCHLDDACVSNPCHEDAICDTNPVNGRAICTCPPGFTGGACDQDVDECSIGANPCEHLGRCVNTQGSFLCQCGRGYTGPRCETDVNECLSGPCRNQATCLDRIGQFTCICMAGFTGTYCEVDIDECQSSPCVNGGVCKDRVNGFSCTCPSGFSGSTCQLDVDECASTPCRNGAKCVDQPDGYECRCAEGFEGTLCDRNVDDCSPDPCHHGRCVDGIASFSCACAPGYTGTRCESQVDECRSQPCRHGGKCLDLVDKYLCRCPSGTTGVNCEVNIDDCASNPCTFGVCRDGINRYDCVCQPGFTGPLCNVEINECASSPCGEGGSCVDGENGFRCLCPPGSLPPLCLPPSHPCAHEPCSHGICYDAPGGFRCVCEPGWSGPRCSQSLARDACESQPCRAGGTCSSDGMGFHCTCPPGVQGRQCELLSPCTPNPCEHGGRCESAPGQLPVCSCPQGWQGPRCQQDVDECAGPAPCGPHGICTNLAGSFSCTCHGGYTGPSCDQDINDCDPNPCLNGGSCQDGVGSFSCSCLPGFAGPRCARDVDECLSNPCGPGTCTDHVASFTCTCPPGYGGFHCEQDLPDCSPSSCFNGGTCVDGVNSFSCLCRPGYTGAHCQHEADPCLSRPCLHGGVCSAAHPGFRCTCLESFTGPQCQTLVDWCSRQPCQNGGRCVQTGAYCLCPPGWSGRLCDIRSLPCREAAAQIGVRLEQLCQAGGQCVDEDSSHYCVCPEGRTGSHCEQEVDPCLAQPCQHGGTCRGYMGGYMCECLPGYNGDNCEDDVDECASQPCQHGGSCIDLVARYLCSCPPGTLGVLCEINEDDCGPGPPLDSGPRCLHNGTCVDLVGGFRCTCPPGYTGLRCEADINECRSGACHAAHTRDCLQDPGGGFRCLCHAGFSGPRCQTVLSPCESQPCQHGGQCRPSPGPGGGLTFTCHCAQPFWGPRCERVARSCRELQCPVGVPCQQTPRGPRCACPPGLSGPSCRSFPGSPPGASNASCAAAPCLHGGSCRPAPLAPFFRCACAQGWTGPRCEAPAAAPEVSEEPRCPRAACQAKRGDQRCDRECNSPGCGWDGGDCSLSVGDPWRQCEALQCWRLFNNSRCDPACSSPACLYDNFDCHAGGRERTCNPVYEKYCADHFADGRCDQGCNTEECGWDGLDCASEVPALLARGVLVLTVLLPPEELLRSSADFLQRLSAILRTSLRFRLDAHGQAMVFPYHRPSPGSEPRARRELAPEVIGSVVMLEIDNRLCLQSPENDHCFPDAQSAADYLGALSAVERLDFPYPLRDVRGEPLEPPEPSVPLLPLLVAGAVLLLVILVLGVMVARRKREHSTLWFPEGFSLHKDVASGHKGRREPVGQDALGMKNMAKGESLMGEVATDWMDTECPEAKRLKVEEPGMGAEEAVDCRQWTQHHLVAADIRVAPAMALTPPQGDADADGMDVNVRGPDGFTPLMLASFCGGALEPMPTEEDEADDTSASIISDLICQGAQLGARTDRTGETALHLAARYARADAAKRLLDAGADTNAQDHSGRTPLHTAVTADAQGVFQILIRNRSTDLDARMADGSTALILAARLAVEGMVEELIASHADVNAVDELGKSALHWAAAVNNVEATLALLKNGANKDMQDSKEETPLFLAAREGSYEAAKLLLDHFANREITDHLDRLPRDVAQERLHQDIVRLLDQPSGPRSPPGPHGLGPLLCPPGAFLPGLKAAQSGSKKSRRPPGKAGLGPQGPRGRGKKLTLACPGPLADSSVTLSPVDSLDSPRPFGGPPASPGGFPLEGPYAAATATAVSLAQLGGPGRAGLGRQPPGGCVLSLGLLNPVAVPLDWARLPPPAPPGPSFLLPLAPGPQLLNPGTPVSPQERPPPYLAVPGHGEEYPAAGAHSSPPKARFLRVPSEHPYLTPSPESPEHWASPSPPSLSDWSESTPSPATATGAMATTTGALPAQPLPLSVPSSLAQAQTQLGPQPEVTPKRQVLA

As to `C=C[C@H](OC)[C@@H](OC(=O)Nc1ccc(SC)cc1)c1ccc(OC)c(O)c1`, the composite z-score in experiment [1] was 0.0672; in [5], -0.023; in experiment [7] it was -0.0986; in experiment [8], -0.878; in [9], -0.321; in [10] it was -0.338. Further, the composite z-score in experiment [11] was 0.0729; in experiment [12], -0.276; in [13], 0.241; in experiment [15] it was -0.337; in experiment [16], -0.392; in [17], -0.915. The composite z-score is -1.4 in experiment [18], -0.559 in [19] and -0.778 in experiment [20]. Moreover, the z-score in [2] was -0.55 (inactive); in experiment [3], -0.965 (inactive); in [4] it was -0.44 (inactive); in [6], 2.04 (inactive); in experiment [14] it was -1.84 (inactive).
Take `CCCC[C@@H]1C[C@H]1[C@@H](NC(=O)c1ccccc1)c1ccccc1C(F)(F)F`: the composite z-score is 1.03 in experiment [1]; 3.38 in experiment [5]; 0.198 in [7]; 0.0984 in experiment [8]; 0.961 in [9]; -0.123 in experiment [10]. In addition, the composite z-score in experiment [11] is 1.15; in experiment [12], 0.526; in experiment [13] it was 1.05; in [15], 0.0165; in experiment [16], 0.415; in experiment [17], -0.279. For the same molecule, the composite z-score in experiment [18] was -0.0027; in experiment [19] it was -0.521; in experiment [20] it was 0.616. Also, the z-score in [2] is 0.261 (inactive); in experiment [3], 0.367 (inactive); in experiment [4], 0.0237 (inactive); in experiment [6], 0.151 (inactive); in experiment [14], -0.261 (inactive).
With `C=CC[C@@]12N=C(c3ccc(OCCCO)cc3)O[C@@H]1c1ccccc1CN(Cc1ccccc1)C2=O`, the composite z-score worked out at 1.54 in experiment [1]; 2.86 in experiment [5]; 0.258 in experiment [7]; 0.347 in [8]; 0.7 in experiment [9]; 0.0122 in experiment [10]. The composite z-score in experiment [11] is 1.67; in [12], 0.761; in experiment [13], 0.757; in experiment [15], 0.623; in experiment [16] it was 1.28; in experiment [17], -0.0152. For the same molecule, the figures for the composite z-score in [18], in experiment [19] and in experiment [20] were 0.0791, 0.191 and 1.01, respectively. Besides, the z-score in [2] is -0.127 (inactive); in experiment [3] it was -3.56 (inactive); in experiment [4] it was 5.67 (inactive); in [6], 1.1 (inactive); in [14], -0.291 (inactive).
For the molecule `C=CC[C@]1(C(N)=O)N=C(c2ccc(OCCCO)cc2)O[C@H]1c1ccccc1CN=[N+]=[N-]`, the composite z-score is 1.1 in [1]; 3.05 in experiment [5]; 0.0565 in experiment [7]; 0.126 in experiment [8]; -0.907 in [9]; 0.0183 in experiment [10]. The composite z-score is 0.255 in experiment [11]; 0.683 in experiment [12]; 1.24 in [13]; 0.0555 in experiment [15]; 0.518 in [16]; -1.03 in experiment [17]. Besides, the composite z-score in [18] was -0.325; in experiment [19], -0.632; in experiment [20] it was 1.46. Moreover, the z-score in experiment [2] is -1.36 (inactive); in experiment [3] it was -0.881 (inactive); in [4] it was -0.655 (inactive); in [6], 1.85 (inactive); in experiment [14] it was -0.783 (inactive).
For `CC(C)[Si]1(C(C)C)O[C@@H](c2ccccc2)c2cc(C3CC3)nc(-c3ccc(Oc4ccccc4)cc3)c21`, the composite z-score is -0.63 in experiment [1]; 0.369 in experiment [5]; -0.142 in [7]; -0.101 in [8]; -1.22 in experiment [9]; -0.169 in experiment [10]. Also, the composite z-score in experiment [11] is -1.25; in experiment [12], -0.105; in experiment [13], -0.037; in [15], -0.318; in [16], -0.343; in [17] it was -0.0891. In addition, the composite z-score was -0.489 in experiment [18], -0.159 in experiment [19] and 0.513 in experiment [20]. Further, the z-score in experiment [2] is 0.995 (inactive); in [3], -0.808 (inactive); in [4], 1.21 (inactive); in experiment [6] it was 1.94 (inactive); in experiment [14], -0.961 (inactive).

The values above are taken from PubChem BioAssay.
